Laboratory results from PubChem BioAssay AID1159580 (chemical genetic matrix, 2015).
The campaign covered roughly 5,500 compounds. About 2,000 (36%) were called active. About 18% were inconclusive and are not listed. Cut-off read from the data, not from the text of the source: active = normalized growth mostly below about 0.91 (no sharp cut-off); inconclusive = no clear call, values can overlap the other calls; inactive = mostly above about 0.92. The list shows a part of the results.

Assay: chemical genetic growth profiling, strain panel (AID 1159580);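 note: tested at 20 µM; growth read once vehicle control cultures reached saturation at 30 °C; 1 = growth at the plate median or of vehicle wells; lower values mean less growth of the strain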
Conditions: S. cerevisiae deletion strains, growth OD

Measured: normalized growth

CCCC1O[C@@H]2C[C@H]3[C@@H]4CCC5=CC(=O)C=C[C@]5(C)[C@H]4[C@@H](O)C[C@]3(C)[C@]2(C(=O)CO)O1 (stereo not given in full)
inactive: locus YAL040C, strain CLN3, active compounds read low 1.06 | locus YCL061C, strain MRC1 (second series), active compounds read low 0.998 | locus YER002W, strain NOP16, active compounds read low 1.01 | locus YGR078C, strain PAC10, active compounds read low 1.02 | locus YMR263W, strain SAP30, active compounds read low 1 | locus YNL153C, strain GIM3, active compounds read low 0.982 | locus YNL175C, strain NOP13, active compounds read low 0.994 | locus YNL197C, strain WHI3, active compounds read low 0.974 | locus YNL224C, strain SQS1, active compounds read low 1.01 | locus YOR083W, strain WHI5 (second series), active compounds read low 0.992
